Structures are written as SMILES.

This assay is described as follows: JC-1 mitochondrial signal, unstimulated MM1S myeloma – cell-based, JC-1 fluorescence, 24 h, 100 nL compound, profiling panel (AID 1170). Also: test concentration not given here. As to conditions: MM1S mitochondrial potential, higher = more signal.
`COC(=O)[C@H](C)NC(=O)CCC1CC(OC(=O)NCc2cccc3ccccc23)CC2(CCCC(COC(=O)NCc3ccccc3)O2)O1` (stereo not given in full) displayed a z-score of -0.845.
The result for `O=C1CCCC=C1C(O)C1CCCCC1` (stereo not given) reads 0.327; that for `COc1ccc(COC(=O)NN=C2C[C@@H](O)[C@@H](O)[C@@H]3[C@@H]4C(=O)N(Cc5ccccc5)C(=O)[C@@H]4CC[C@@H]23)cc1`, -1.46.
`CO[C@H]1COC(=O)CC=C[C@H](C)[C@H](OC)COC(=O)[C@@H](C)NC(=O)CC=C[C@@H]1C` came in with a z-score of -0.248.
Turning to `CC(C)CON=C1[C@H]2CCn3c(=O)n(C)c(=O)n3[C@H]2[C@H](O)[C@@H]2O[C@H]12`, the z-score came to 0.0994.
The result for `CCOC(=O)CCN1C(=O)[C@H]2[C@H]3[C@H](O)[C@H](O)CC(=NOCC=C(C)CCC=C(C)C)[C@@H]3CC[C@H]2C1=O` reads -0.251; that for `CC[C@@H](c1ccccc1)n1c(=O)n2n(c1=O)[C@H]1[C@H](O)[C@@H]3O[C@@H]3C(=NOCc3ccccc3)[C@H]1CC2`, -1.68; that for `CC(CCN1CCCc2nc(C)c(C)cc21)=NO[C@@H](C)c1cn([C@H](CO)Cc2ccccc2)nn1`, -0.762.
On to `COC(=O)[C@H](C)NC(=O)CCC1CC(OC(=O)NCCc2ccc(F)cc2)CC2(CCCC(COC(=O)NCC3CCCCC3)O2)O1` (stereo not given in full), for which the z-score is -0.771.
`CCOC(=O)[C@H](Cc1ccccc1)NC(=O)CCC1CC(OC(=O)NCc2ccc3c(c2)OCO3)CC2(CCCC(COC(=O)NCCCN3CCCC3=O)O2)O1` (stereo not given in full): the z-score came out at 0.547.
In turn, `CC(CCC(=O)OC[C@H]1O[C@H](C#Cc2ccccc2)C=C[C@@H]1Oc1ccc(C)cc1)=NOC[C@@H](C)[C@H](OCc1ccccc1)C(C)C` yielded a z-score of -0.327.
As to `CCN1C(=O)[C@H]2[C@H]3[C@H](O)[C@H](O)CC(=NOC[C@@H](O)[C@H]4O[C@@H]5OC(C)(C)O[C@@H]5[C@H]4O)[C@@H]3CC[C@H]2C1=O`, the z-score was -0.481.
For the compound `CC(C)CON=C1C[C@@H](O)[C@@H](O)[C@@H]2[C@@H]3C(=O)N(Cc4ccc5c(c4)OCO5)C(=O)[C@@H]3CC[C@@H]12`, the z-score is -1.49.
Then `C=CC[C@@H]1C=C[C@H](ON=C2C[C@@H](O)[C@@H](O)[C@@H]3[C@@H]4C(=O)N(CC)C(=O)[C@@H]4CC[C@@H]23)[C@@H](CO)O1`, with -0.354; and `CO[C@H]1COC(=O)CCC[C@H](C)[C@H](OC)COC(=O)CC=C[C@@H]1C`, with -0.982; and `COc1ccc2c(c1)O[C@@H](c1cccc(C(F)(F)F)c1)[C@H](O)C2=O`, with -0.724.
Turning to `CC(CCN1CCCc2nc(C)c(C)cc21)=NOC[C@@H](O)COCc1ccco1`, the z-score was -0.0723.
In turn, `CCN1C(=O)[C@H]2[C@H]3[C@H](O)[C@H](O)CC(=NO[C@@H]4O[C@H](CO)[C@@H](O)[C@H](O)[C@H]4O)[C@H]3CC[C@H]2C1=O` returned a z-score of 0.652.
The result for `CCOC(=O)[C@H](CC(C)C)NC(=O)CCC1CC(OC(=O)NCc2ccc3c(c2)OCO3)CC2(CCCC(COC(=O)NCCOc3ccccc3)O2)O1` (stereo not given in full) reads -0.0386.
Then `O=C1C2=CC[C@H]3C(=O)N(c4ccc(F)cc4F)C(=O)[C@H]3[C@H]2[C@H](O)[C@@H]2O[C@H]12`, with 0.556; and `CC(=O)OC[C@H]1O[C@H](C#CCCc2ccccc2)C=C[C@@H]1OC(C)=O`, with -1.11.
`CC(C)=NOC(C)CN1CCCc2nc(C)c(C)cc21` (stereo not given) had a z-score of 0.226.
Compound `COC(=O)[C@H](C)NC(=O)CCC1CC(OC(=O)NCc2cccc3ccccc23)CC2(CCCC(COC(=O)NCCOc3ccccc3)O2)O1` (stereo not given in full) had a z-score of -0.463.
Then `C[C@@H]1CC[C@@H](C(=O)O)N[C@H]1c1cccc(N2CCOCC2)c1`, with -0.144; and `COC(=O)[C@@H]1CC[C@H](C)[C@@H](c2ccc(Br)cc2)N1C[C@H](O)CN=[N+]=[N-]`, with 0.75; and `CCOC(=O)[C@H](Cc1ccccc1)NC(=O)CCC1CC(OC(=O)NCCc2ccc(F)cc2)CC2(CCCC(COC(=O)NCc3cccc(C(F)(F)F)c3)O2)O1` (stereo not given in full), with 0.464.
Then `COc1cccc([C@H]2Oc3ccc(OC)cc3C(=NOCC[C@@H]3C=C[C@H](OC(C)=O)[C@@H](COC(C)=O)O3)[C@@H]2O)c1`, with -1.04.
As for `CC(=O)OC[C@H]1O[C@H](CC=NO[C@@H](C)c2cc(-c3c(C)cc(C)cc3C)no2)C=C[C@@H]1OC(C)=O`, the z-score is -0.322.
As to `CCOC(=O)NN=C1C[C@@H](O)[C@@H](O)[C@@H]2[C@@H]3C(=O)N(c4ccc(F)cc4F)C(=O)[C@@H]3CC[C@H]12`, the z-score was -0.354.
`O=C1[C@H]2[C@H]3[C@H](O)[C@H](O)CC(=NO[C@@H]4O[C@H](CO)[C@@H](O)[C@H](O)[C@H]4O)[C@H]3CC[C@H]2C(=O)N1C[C@@H]1CCCO1` yielded a z-score of -1.13.

The values are drawn from PubChem BioAssay.
